Laboratory results taken from PubChem BioAssay (NCI).
This is part of a sample that, as a whole, favours compounds with a hit. Of some 83,000 tested, about 20% had one in any assay.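 How to read the values: 0–100, growth inhibition (40 = 60% inhibited); 0, no net growth; -100 to 0, cell death (-40 = 40% of starting cells died; -100 = all dead).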 A number with no mark means an inactive call. Calls of active or inactive are those of the source. The calls were made as follows: active = growth percent below 10; inactive = the rest.

Experiments:
Test in all cases: NCI-60 one-dose screen, 48 h (100 = growth as untreated, 0 = no growth, -100 = all killed)
Conditions in all cases: 10 µM unless noted
NCI-H23 lung = test system: NCI-H23 lung
NCI-H226 lung = test system: NCI-H226 lung
NCI-H322M lung = test system: NCI-H322M lung
HOP-62 NSCLC = test system: HOP-62 NSCLC
NCI-H460 lung = test system: NCI-H460 lung
HOP-92 NSCLC = test system: HOP-92 NSCLC
NCI-H522 lung = test system: NCI-H522 lung
A549/ATCC NSCLC = test system: A549/ATCC NSCLC
786-0 renal = test system: 786-0 renal
COLO 205 colon = test system: COLO 205 colon
DU-145 prostate = test system: DU-145 prostate
K-562 leukemia = test system: K-562 leukemia
MALME-3M melanoma = test system: MALME-3M melanoma
MDA-MB-231 breast = test system: MDA-MB-231 breast
RXF 393 renal = test system: RXF 393 renal
SF-268 CNS = test system: SF-268 CNS
SF-295 CNS = test system: SF-295 CNS
SF-539 CNS = test system: SF-539 CNS
UACC-257 melanoma = test system: UACC-257 melanoma
M14 melanoma = test system: M14 melanoma

Row | Structure (SMILES) | growth (NCI-H23 lung) | growth (NCI-H226 lung) | growth (NCI-H322M lung) | growth (HOP-62 NSCLC) | growth (NCI-H460 lung) | growth (HOP-92 NSCLC) | growth (NCI-H522 lung) | growth (A549/ATCC NSCLC) | growth (786-0 renal) | growth (COLO 205 colon) | growth (DU-145 prostate) | growth (K-562 leukemia) | growth (MALME-3M melanoma) | growth (MDA-MB-231 breast) | growth (RXF 393 renal) | growth (SF-268 CNS) | growth (SF-295 CNS) | growth (SF-539 CNS) | growth (UACC-257 melanoma) | growth (M14 melanoma)
1 | O=c1oc2c(cnc3ccccc32)cc1-c1cccs1 | 101% | 107% | 104% | 100% | 112% | 102% | 104% | 104% | 98.8% | 106% | 113% | 94.1% | 103% | 107% | 112% | 100% | 105% | 105% | 108% | 104%
2 | Clc1ccc(-c2cn3ccsc3n2)c(Cl)c1Cl | 89.8% | 84.6% | 118% | 84.9% | 105% | 58.8% | 81.3% | 97.5% | 103% | 94.9% | 76.2% | 73.1% | 117% | 76.1% | 95.2% | 102% | 91.8% | 88% | 87.7% | 98.7%
3 | CCOC(=O)Nc1nc2ccc(SCC(C)C)cc2s1 | 40.9% | 46.6% | 36.7% | 22.6% | 19.3% | 33.6% | 4.9% (active) | 28.5% | 27.8% | -14.9% (active) | 42.2% | 18% | 32.4% | 40.6% | -3.43% (active) | 45.2% | 26.1% | 12.3% | 55% | 25.8%
4 | CCCCCCC(CCCC)COC(=O)c1ccc(Cl)cc1 (stereo not given) | 110% | 92.8% | 111% | 119% | 102% | 89.5% | 105% | 117% | 103% | 108% | 105% | 104% | 111% | 106% | 105% | 102% | 102% | 106% | 112% | 104%
5 | C#Cc1cccc(Oc2ccc(NC(=O)CCl)cc2)c1 | 20.7% [8.25 µM] | 55.9% [8.25 µM] | 100% [8.25 µM] | 83.5% [8.25 µM] | 19% [8.25 µM] | 81.2% [8.25 µM] | -32.6% [8.25 µM] (active) | 68.3% [8.25 µM] | 74.8% [8.25 µM] | 61.6% [8.25 µM] | 72% [8.25 µM] | 7.79% [8.25 µM] (active) | 21.3% [8.25 µM] | 41.1% [8.25 µM] | 62.6% [8.25 µM] | 49.5% [8.25 µM] | 85.5% [8.25 µM] | 47% [8.25 µM] | 75.8% [8.25 µM] | 24.6% [8.25 µM]
6 | CCCCN1C(=O)/C(=c2\sc3n(c2=O)NC2C(N=3)N(CC)C(=O)N2CC)c2ccccc21 (stereo not given) | 46.9% | 70.4% | 69.9% | 71.7% | 35.3% | 60% | 21.4% | 36.6% | 53.6% | 24.9% | 20.6% | 14.6% | 57.6% | 34.6% | -0.314% (active) | 48.6% | 69.7% | 13.5% | 31% | 25.3%
7 | N#CC(C#N)N=Nc1ccc(Cl)cc1Cl | 86.2% | 97.7% | 107% | 80.7% | 105% | -26.5% (active) | 39.3% | 105% | 91.2% | 67.2% | 80.8% | 40.7% | 77.3% | 68.2% | 116% | 103% | 100% | 74.7% | 87.3% | 81.8%
8 | COC(c1ccc2ccccc2c1)C(C)C(F)F (stereo not given) | 95.7% | 100% | 99.6% | 86.7% | 111% | 107% | 86.9% | 96.8% | 90.5% | 112% | 110% | 97.1% | 99.5% | 111% | 106% | 100% | 97.1% | 95.2% | 91.3% | 99.1%
9 | O=C(O)CCCc1cnc2c3sccc3nc(SCc3c(Cl)cccc3Cl)n12 | 62.2% | 83.1% | 55.3% | 33.9% | 22.2% | 58.7% | -12.5% (active) | 59.5% | 38.5% | 28.3% | 59.3% | 20.7% | 59.2% | 69.6% | 54.6% | 50.3% | 27.2% | 41% | 53% | 33%
10 | O=C(Nc1nc(C(=O)N2CCN(C(c3ccccc3)c3ccccc3)CC2)cs1)c1ccc(NC2CCCCC2)c([N+](=O)[O-])c1 | 77.2% | 60.1% | 91.6% | 90.9% | 99.6% | 63.7% | 67.3% | 93.2% | 87.7% | 103% | 98.9% | 83.9% | 89.4% | 70.5% | 85% | 86.3% | 69.9% | 93.3% | 89.4% | 77.8%
11 | Cn1cc(-c2nn3cc(-c4ccccc4)nc3s2)c2ccccc21 | 79.2% | 69.5% | 71% | 61.4% | 79.9% | 71.9% | 38.9% | 66.1% | 99.4% | 73.7% | 99.2% | 29.3% | 55.3% | 67.3% | 89.3% | 81.2% | 78.9% | 78% | 76.9% | 51.5%
12 | Cc1ccc(S(=O)(=O)n2cc(C3C(Cl)C(=O)N3c3ccc(N4CCOCC4=O)cc3)c3ccccc32)cc1 (stereo not given) | 52.5% | 72.3% | 86.7% | 67.6% | 97.2% | 49.8% | 63.7% | 79.6% | 86% | 108% | 63.6% | 22.5% | 56.4% | 16.5% | 65.5% | 57.9% | 82.5% | 28.1% | 74.3% | 25.7%
13 | O=C1c2cc3c(cc2-c2c1c1ccc(Cl)cc1c(=O)n2C[C@H](O)CO)OCO3 | -11.4% (active) | -77.7% (active) | -14.3% (active) | -19.8% (active) | -12.1% (active) | -11% (active) | -12.7% (active) | -18.6% (active) | -42.2% (active) | -28.1% (active) | 3.78% (active) | 10.4% | -26.7% (active) | 19.5% | -66.6% (active) | 4.7% (active) | -14.8% (active) | -33.1% (active) | -36% (active) | -14.2% (active)
14 | CCOC(=O)c1ccc2c(c1)c1c(C)c3ccncc3c(C)c1n2C | -26.4% (active) | -37.1% (active) | 18.1% | -16.1% (active) | -5.22% (active) | 1.34% (active) | -52.6% (active) | 8.4% (active) | 16.7% | -44.7% (active) | 2.93% (active) | 7.07% (active) | -40.9% (active) | 2.92% (active) | -62.3% (active) | -7.28% (active) | 1.65% (active) | -0.581% (active) | -25.9% (active) | -57.2% (active)
15 | O=C1CC2C=CCN2C=C1NC(=O)C1CCCCC1 (stereo not given) | 97.4% | 104% | 100% | 102% | 112% | 115% | 89.7% | 97.5% | 99.5% | 105% | 98.9% | 99.9% | 78% | 108% | 104% | 95.5% | 98.5% | 98.4% | 97.8% | 114%
